{"source": "ChEMBL document CHEMBL3988442", "about": "“University of Dundee, Small-Polar-MMV Screening Library” (2021)", "note": "Screen size: about 48,000 compounds; about 13,000 (27%) showed an effect of 50% or more. The list shows a part of the results."}
{"tested_on": "Wolbachia pipientis", "assay": "Anti-Wolbachia Cell-Based Screen", "type": "functional", "set-up": "scale not given: in the data most compounds retested in dose-response had high values", "conditions": "5 µM", "units": {"Percent Effect": "%"}}
{"smiles": "CN(Cc1ccccc1CN1CCCC1)C(=O)c1c(O)cccc1O", "Percent Effect": -3.98}
{"smiles": "CCCc1noc(CN2CCOCC2C)n1", "note": "(stereo not drawn)", "Percent Effect": 76.64}
{"smiles": "Cn1nnc2cc(C(=O)N3CCC(Nc4cccnn4)CC3)ccc21", "Percent Effect": 108.7}
{"smiles": "CC(C)N1CC[C@H](c2nc3ccc(C(F)(F)F)cc3[nH]2)C1", "Percent Effect": -4.029}
{"smiles": "NC(=O)c1cc2c(nc1-c1ccc3c(c1)OCCO3)CCC2", "Percent Effect": -8.871}
{"smiles": "COc1cc(CN2CCCC[C@]3(C)NC(=O)CC[C@H]23)ccc1F", "Percent Effect": 73.04}
{"smiles": "COCC(NC(=O)NCc1sc(C)nc1C)c1ccco1", "note": "(stereo not drawn)", "Percent Effect": -12.64}
{"smiles": "CNC(=O)[C@@H]1C[C@H]2CN(Cc3ccc(C)s3)C[C@H]2N1C(C)=O.O=C(O)C(F)(F)F.O=C(O)C(F)(F)F", "Percent Effect": 111.1}
{"smiles": "CCc1c(C)nc(SCc2ccccn2)[nH]c1=O", "Percent Effect": 110.7}
{"smiles": "Cc1ccc(OCC(=O)N2C[C@@H]3CN(C)CCO[C@@H]3C2)cc1.O=C(O)C(F)(F)F", "Percent Effect": -15}
{"smiles": "Cc1nc2cc(=O)[nH]n2c(C)c1CC(=O)Nc1cnn(C)c1", "Percent Effect": -2.134}
{"smiles": "CN(C)C(CNC(=O)c1nc(N2CCOCC2)ncc1Cl)c1ccco1", "note": "(stereo not drawn)", "Percent Effect": -7.125}
{"smiles": "CC(C)CC(NC(=O)c1ccco1)c1nnc2ccccn12", "note": "(stereo not drawn)", "Percent Effect": 109.4}
{"smiles": "Cc1nc(-c2cc(Cl)cc3c2OC(CN)C3)c[nH]1", "note": "(stereo not drawn)", "Percent Effect": -15.93}
{"smiles": "CC(NC(=O)Cn1cccn1)c1cccnc1", "note": "(stereo not drawn)", "Percent Effect": -3.155}
{"smiles": "COc1ccc2c(c1)C(C(=O)N(C)CCc1cnn(C)c1)CC(=O)N2", "note": "(stereo not drawn)", "Percent Effect": 2.797}
{"smiles": "CC(C)CCNC(=O)c1ccc(-c2ccco2)[nH]c1=O", "Percent Effect": 11.73}
{"smiles": "c1cnnc(N[C@@H]2CC[C@@H]3CN(Cc4ccc5cc[nH]c5c4)C[C@@H]32)c1", "Percent Effect": 79.05}
{"smiles": "CSC1=Nc2c(cnn2-c2cccc(Cl)c2)C2=NCCCN12", "Percent Effect": 101.8}
{"smiles": "CCC1CN(CC(=O)NCCC#N)CCO1", "note": "(stereo not drawn)", "Percent Effect": -6.003}
{"smiles": "CN(CC(=O)N(C)C1CCN(CC2CCOC2)CC1)c1ccccc1", "note": "(stereo not drawn)", "Percent Effect": -6.754}
{"smiles": "CCN(CC)S(=O)(=O)NC(C)C(=O)N(C)C", "note": "(stereo not drawn)", "Percent Effect": -9.888}
{"smiles": "Cc1ccc(CN2CC[C@H]3C(=O)N(c4cccnc4)CCO[C@H]3C2)o1", "Percent Effect": -2.706}
{"smiles": "COC(=O)c1ccc(F)c(Cn2nc(C)cc2C)c1", "Percent Effect": -3.045}
{"smiles": "CC(NC(=O)c1cccc(CCC(C)(C)O)c1)c1nnc(N)s1", "note": "(stereo not drawn)", "Percent Effect": -8.452}
{"smiles": "COCCN(C)CC1CCCN1S(=O)(=O)c1cc(C)oc1C", "note": "(stereo not drawn)", "Percent Effect": 0.4223}
{"smiles": "CS(=O)(=O)N1CCC(O)(Cn2c(C3CC3)nc3ccccc3c2=O)CC1", "Percent Effect": -5.897}
{"smiles": "CC(=O)NCCn1ccnc1-c1cccc(C(C)N(C)C)c1", "note": "(stereo not drawn)", "Percent Effect": 4.198}
{"smiles": "CCS(=O)(=O)N(C)C1CCN(C(=O)c2ccc(C)c(C)c2)CC1", "Percent Effect": -2.68}
{"smiles": "COc1ccc(CN2CC[C@@]3(O)CCCC[C@H]3C2)cc1C(=O)O", "Percent Effect": -6.5}
{"smiles": "CN(CCCN1CCCC1)[C@@H]1c2ccccc2C2(CCNCC2)[C@H]1O", "Percent Effect": 1.656}
{"smiles": "O=C(O)C(F)(F)F.O=C1NCC[C@]12CN(CC1CCOCC1)C[C@H]2c1ccccc1", "Percent Effect": 108.1}
{"smiles": "Cc1ccc(N2CCO[C@@H]3CN(Cc4cccc(C)n4)CC[C@@H]3C2)nn1", "Percent Effect": 0.9995}
{"smiles": "CC1c2ncc(Cn3cncn3)n2CCN1C(=O)Cc1cccs1", "note": "(stereo not drawn)", "Percent Effect": -8.694}
{"smiles": "Cc1ccsc1[C@@H]1CCN(C(=O)c2ccc(-c3cc[nH]n3)cc2)C[C@H]1O", "Percent Effect": -2.8}
{"smiles": "O=C(Cc1ccc2c(c1)OCO2)N[C@@H]1CCNC[C@H]1O", "Percent Effect": -5.906}
{"smiles": "CO[C@@H]1CO[C@@]2(CCN(C(=O)COc3ccccc3C)C2)C1", "Percent Effect": -3.612}
{"smiles": "Cc1n[nH]c(C)c1CCN(C)C(=O)c1ccc(CN2CCCCC2)cc1", "Percent Effect": -26.72}
{"smiles": "O=C(CCNC(=O)c1ccc(Cl)cc1)NCc1nc(C2CC2)no1", "Percent Effect": -6.02}
{"smiles": "O=C(c1ccc2c(c1)CCC2)N1C[C@@H](CN2CCOCC2)[C@@H](CO)C1", "Percent Effect": -9.126}
{"smiles": "Cc1ncsc1C(=O)NCC1SCCc2ccccc21", "note": "(stereo not drawn)", "Percent Effect": 15.22}
{"smiles": "CS(=O)(=O)NCc1cncc2c1CCN(C(=O)N1CCCC1)C2.Cl", "Percent Effect": 112.8}
{"smiles": "CC(c1ccccn1)N(C)Cc1ccc(CCC(C)(C)O)cc1", "note": "(stereo not drawn)", "Percent Effect": 6.636}
{"smiles": "CN(C)c1nc2c(c(N3CCC(O)CC3)n1)CN(CC1CCOC1)CC2", "note": "(stereo not drawn)", "Percent Effect": 9.412}
{"smiles": "O=S(=O)(Cc1ccccc1CN1CC[C@H](CO)[C@H](O)C1)c1ccccc1", "Percent Effect": -17.78}
{"smiles": "OC1(CN2CCC(Cc3ncccn3)CC2)CCCCC1", "Percent Effect": 116.2}
{"smiles": "CN(CC(F)(F)F)C(=O)CNC(=O)Cc1ccc(O)cc1Cl", "Percent Effect": -9.929}
{"smiles": "COCCN1CCC(NCc2cc(F)ccc2F)C1", "note": "(stereo not drawn)", "Percent Effect": 105}
{"smiles": "CCC(CC)c1cc(CNC(=O)N2CCCC(C(=O)NC)C2)on1", "note": "(stereo not drawn)", "Percent Effect": -0.3036}
{"smiles": "CN(C)c1nccc(NC(=O)c2ccncc2)n1", "Percent Effect": 2.726}
{"smiles": "NS(=O)(=O)c1ccc(NC(=O)CSc2ccc3c(c2)CCC3)cc1", "Percent Effect": 16.99}
{"smiles": "CCC(=O)N1CCN(C(=O)NCc2c(C)cc(C)cc2C)CC1", "Percent Effect": 2.244}
{"smiles": "CC(C)[C@H](N)CC(=O)Nc1nc(-c2cnc(N3CCOCC3)nc2)cs1.Cl", "Percent Effect": 116.3}
{"smiles": "O=C1CCC(c2nc(C3CCNCC3)no2)N1", "note": "(stereo not drawn)", "Percent Effect": 104.8}
{"smiles": "CN1CCN(C(=O)[C@H]2CC[C@@H]3[C@@H](CCN3Cc3ccsc3)O2)CC1.O=C(O)C(F)(F)F.O=C(O)C(F)(F)F", "Percent Effect": -13.28}
{"smiles": "CCOc1ccc(NC(=O)c2cccc(OC)c2OC)cc1", "Percent Effect": 0.2949}
{"smiles": "COCCOCC(=O)N1CCC(c2ccccc2F)C1", "note": "(stereo not drawn)", "Percent Effect": 5.027}
{"smiles": "Cc1[nH]ncc1C(=O)N1CCN(CC(O)C(C)(C)C)CC1", "note": "(stereo not drawn)", "Percent Effect": 6.282}
